Most compounds without a hit are left out; they make up all but 2.9% or so of the library.
HEK293 cAMP cs = counter-screen for TSHR agonists: cAMP increase in parental HEK293; parental HEK293 CNG cAMP sensor, membrane potential fluorescence; 73,000 compounds, 2.5% hits; AID 938; Potency, µM (highest dose often 57.1 µM), usual class: activators; active = well fitted activation curve with a large enough effect; inconclusive = small, poorly fitted or top-dose-only effect; inactive = no such curve, though single readings can be large or run the other way; note: nearly all actives have a fitted effect of over 55% in size
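Parental HEK 293 cells stably expressing a cAMP-gated CNG channel were loaded with membrane potential dye containing 100 uM RO 20-1724 for 60 min. Compound added for 30 min; depolarization read as fluorescence intensity at 590 nm.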
TSHR agonist = activates the human thyroid stimulating hormone receptor | Potency, µM (top dose mostly 57.1 µM), actives largely listed as activators | HEK293-CNG-TSHR cells (CNG channel as cAMP sensor), membrane potential dye, cAMP | 73,000 compounds, 0.48% hits | P16473 | AID 926; active = well fitted activation curve with a large enough effect in the main read-out, with a control signal flat, not every such curve was filed as active; inconclusive = small, poorly fitted or top-dose-only effect, or a change in a side signal; inactive = no such curve, though single readings can be large or run the other way; reference of the percent scale not stated here;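 note: the control signal comes from parental cells without the receptor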
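HEK 293 cells stably expressing TSHR and a cAMP-gated CNG channel; parental CNG-only cells as counterscreen. Cells preloaded 60 min with membrane potential dye plus 100 uM RO 20-1724, then compound 30 min; fluorescence read at 590 nm.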
Large screens that a line does not name were inactive.

COC(=O)[C@@]1(Cc2ccccc2)[C@H]2c3cc(C(=O)N(C)C)n(Cc4nc5ccccc5[nH]4)c3C[C@H]2CN1C(=O)c1ccccc1	none
COc1ccc(NC(=O)CN(c2ccc(C)cc2)S(=O)(=O)c2c(C)nn(C)c2C)cc1OC	none
O=C(NCCCN1CCOCC1)c1ccc(-n2c(=O)c(=O)[nH]c3ccccc32)cc1	none
c1cc2c(cc1-c1cnc3n1CCC3)OCCO2	HEK293 cAMP cs 20µM, TSHR agonist inconclusive
C[C@@]12C[C@H](O)[C@@H]3[C@H](CCC4=CC(=O)CC[C@]43C)[C@H]1CC[C@@H]2c1csc(N)n1	none
Oc1c(C(c2ccccc2)N2CCN(Cc3ccccc3)CC2)sc2ncnn12 (stereo unspecified)	HEK293 cAMP cs 32µM, TSHR agonist inconclusive
OC[C@H](S)CS	none
COC(=O)[C@@]1(Cc2ccc(OC)cc2)[C@H]2c3cc(C(=O)N(C)C)n(Cc4cc(F)c(F)c(F)c4)c3C[C@H]2CN1C(=O)c1ccccc1	HEK293 cAMP cs 4µM, TSHR agonist inconclusive
O=c1c(-c2cccc(F)c2)nc2cncnc2n1Cc1ccccc1Cl	none
C#CCCCO/N=C1/C[C@@H](O)[C@@H](O)[C@@H]2[C@@H]3C(=O)N(C4CCCCC4)C(=O)[C@H]3CC[C@H]12	none
Cc1csc2nc(CSc3nncn3-c3ccccc3)c(Br)n12	none (no result: TSHR agonist)
CCC(C)(C)n1nnnc1C(c1ccc(C)cc1)N1CCCC1 (stereo unspecified)	HEK293 cAMP cs 25µM, TSHR agonist inconclusive
C=C/C(C)=C/[C@]1(C)SC(=O)C(C)=C1O	none
CCCn1c(N2CCN(S(=O)(=O)Cc3ccccc3)CC2)nc2ccccc21	HEK293 cAMP cs 25µM, TSHR agonist inconclusive
CCOC(=O)c1cc2occc2n1CC(=O)NC1CCCCC1C (stereo unspecified)	HEK293 cAMP cs 13µM, TSHR agonist inconclusive
O=C(c1ccco1)N1CCN(S(=O)(=O)c2ccc(Oc3ccccc3)cc2)CC1	HEK293 cAMP cs 20µM, TSHR agonist inconclusive
CC(C)(CNC(=O)c1cccs1)CNC(=O)c1cccs1	HEK293 cAMP cs 32µM, TSHR agonist inconclusive
O=C(Nc1ccc(F)cc1)N(Cc1ccco1)Cc1cc2cc3c(cc2[nH]c1=O)OCO3	HEK293 cAMP cs 25µM, TSHR agonist inconclusive
CCc1nnc(NC(=O)CSc2nnc(-c3ccoc3C)n2CC(C)C)s1	none
Cc1ccc(CN2CCN(Cc3ccc(C)o3)[C@@H](C)C2)o1	none
COc1ccccc1C(c1nnnn1C(C)(C)C)N1CCCCCC1 (stereo unspecified)	none
COC(=O)c1cc(OC)c(OC)c(OC)c1N	none
O=C(NCc1nc2ccccc2[nH]1)[C@H]1C[C@@H]1[C@H](NP(=O)(c1ccccc1)c1ccccc1)c1ccccc1	HEK293 cAMP cs 13µM, TSHR agonist inconclusive
O=C(c1ccncc1)N1CCC2(CCCN(c3ccncc3)C2)CC1	none
NC(=O)C[C@H](N)C(N)=O	none
COc1ccc(C)cc1S(=O)(=O)N(C)CC(=O)N1CCCCCC1	none
C[C@H](CC(=O)O)C(C(=O)O)C(=O)O	none
COc1ccc2nc(N3CCCC(C(=O)NCCCN4CCN(C)CC4)C3)sc2c1 (stereo unspecified)	none
COC(=O)[C@@]1(Cc2ccccc2)[C@H]2c3cc(C(=O)N(C)C)n(Cc4ccc(O)c(OC)c4)c3C[C@H]2CN1C(=O)c1ccccc1	HEK293 cAMP cs 25µM, TSHR agonist inconclusive
CC(C)CCN1CCc2nc(-c3ccccc3)c3c(c2C1)COC(C)C3 (stereo unspecified)	none
O=c1cnc2cnc(Nc3ccccc3)nc2n1Cc1cccs1	HEK293 cAMP cs 13µM, TSHR agonist inconclusive
O=C(NCc1nc2ccccc2[nH]1)c1cccs1	HEK293 cAMP cs 5µM, TSHR agonist inconclusive
COc1cccc(Nc2ncc3nc(C)c(=O)n(Cc4cccs4)c3n2)c1	HEK293 cAMP cs 3.2µM, TSHR agonist inconclusive
N=C(N)C(N=Nc1ccccc1)C(=N)N (stereo unspecified)	none
CCOC(=O)N1CCC(NC(=O)CCN2C(=O)COc3ccccc32)CC1	none
c1cc2c(cc1C(N1CCNCC1)N1CCNCC1)OCO2	none
CC(=O)OC(C(=O)c1ccccc1)c1ccccc1 (stereo unspecified)	none
NCCSC[C@H](N)C(=O)O	none
Nc1cc(C(=O)O)c(O)c(S(=O)(=O)O)c1	none
CC1(C)O[C@@H]2O[C@H]([C@H](O)CO/N=C3/[C@H]4O[C@@H]4[C@@H](O)[C@H]4[C@H]3CCn3c(=O)n(-c5ccccc5)c(=O)n34)[C@@H](O)[C@@H]2O1	none
O=C(C1CC1c1ccccc1)N1CCN(c2cccc(Cl)c2)CC1 (stereo unspecified)	HEK293 cAMP cs 32µM, TSHR agonist inconclusive
O=C(c1cc(C(F)(F)F)cc(C(F)(F)F)c1)N1CCC2(CC1)CCN(c1ncccn1)CC2	none
Cc1ccccc1-c1cncnc1Nc1ccccc1	none (no result: TSHR agonist)
Nc1nccc(Nc2ccc(S(N)(=O)=O)cc2)n1	none
Cc1ccc(NC(=O)N(Cc2ccc3c(c2)OCO3)Cc2cc3cc4c(cc3[nH]c2=O)OCCO4)cc1	none
O=C(O)/C=C\C(=O)Nc1cccc2c1-c1ccccc1C2=O	none
COC(=O)[C@@]1(Cc2ccc(F)cc2)[C@H]2c3cc(C(=O)N(C)C)n(CCc4ccc(O)c(O)c4)c3C[C@H]2CN1C(=O)c1ccccc1	none
Cc1nc(SCC(=O)Nc2ccccc2)c2oc3ccccc3c2n1	TSHR agonist 16µM
c1ccc(Nc2cc(-c3ccoc3)ncn2)cc1	none
CCCC(OC(=O)CN1C(=O)COc2ccccc21)C(=O)NC1CCCC1 (stereo unspecified)	HEK293 cAMP cs 0.79µM, TSHR agonist inconclusive
CCCn1c(N2CCN(C(=O)N3CCCCC3)CC2)nc2ccccc21	none
O=c1[nH]c(=S)[nH]c(-c2ccccc2)c1Cc1c(O)ccc2ccccc12	HEK293 cAMP cs 2.5µM, TSHR agonist inconclusive
NCC(=O)NC1(C(=O)O)CCCC1	TSHR agonist inconclusive
CC(C)CN1CC2(CCN(C(=O)c3ccco3)CC2)C1	HEK293 cAMP cs 20µM, TSHR agonist inconclusive
O=c1c(CCc2ccccc2)nc2cnc(N3CCOCC3)nc2n1C1CC1	none
Clc1ccc(OCc2nn3c(-c4ccco4)nnc3s2)c(Cl)c1	HEK293 cAMP cs 32µM, TSHR agonist inconclusive
CC1CCCCN1CCCNC(=O)c1ccc(Cc2nc3ccccc3[nH]2)cc1 (stereo unspecified)	none
O=C(NCCCNC(=O)c1cccs1)c1cccs1	none
CCOC(=O)N/N=C1/C[C@@H](O)[C@@H](O)[C@@H]2[C@@H]3C(=O)N(C[C@@H]4CCCO4)C(=O)[C@H]3CC[C@@H]12	none
Oc1ccc2ccccc2c1Cc1c(O)ccc2ccccc12	none
O=C(O)C1CC(=O)N(Cc2ccccc2)C1 (stereo unspecified)	none
c1cncc(-c2cncnc2NC2CCNCC2)c1	none

Assay outcomes deposited in PubChem by National Center for Advancing Translational Sciences (NCATS).
